BCR signal inh: qHTS Assay to Find Inhibitors of Chronic Active B-Cell Receptor Signaling | 0.05% of 340,000 active | AID 493014, 2011 | Potency, µM (highest dose often 46.1 µM), hits mostly inhibitors | ABC-DLBCL IkBa-CBG/CBR reporter, luminescence ratio, 4 h; active means well fitted inhibition curve with a large enough effect in the signal ratio, with a control signal flat, not every such curve was filed as active; inconclusive means small, poorly fitted or top-dose-only effect, or effect the other way, or a change in a side signal; the % refers to the signal ratio
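Compounds up to 46 uM were incubated four hours with TMD8 cells whose green CBG68 luciferase is fused to IkappaBalpha; red CBR luminescence normalised the signal, and concentration-effect curves were fitted to fusion, red and ratio data.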
IL2 activator: qHTS of IL-2 Activators; activation, % (series mostly up to about 46 µM); 0.065% of 360,000 active; IL-2 activation reporter assay, cell-based qHTS; stimulated with anti-CD3/CD4/CD28 beads; in transgenic mouse T cells; in the data active means activation above about 50%; inconclusive means mostly about 30% to 49%
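Using fluorescent plate cytometry, EGFP and DsRed are detected in transgenic mouse T cells stimulated 18 h at 37 degrees C with antibody-coated beads after 60 min compound pretreatment.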
Nrf2 ARE act: qHTS of Nrf2 Activators; Potency, µM (top dose mostly 46.1 µM), actives largely listed as activators; AID 624171, 2012; AREc32 ARE-luciferase reporter (MCF7-derived line), luminescence, 24 h; 0.31% of 410,000 active; further: nearly all actives have a fitted effect of over 65% in size
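Quantitative high-throughput format: AREc32 reporter cells, 1000 per well, received compound by pin transfer and were incubated 24 hr at 37 deg C, 5% CO2, before Steady-Glo luminescence detection.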
a7 integrin act: qHTS for Activators of Integrin-Mediated Alleviation for Muscular Dystrophy. alpha7betagal myoblasts, beta-gal FDG fluorescence, 48 h. Potency, µM (top dose mostly 38.3 µM), actives largely listed as activators. 0.064% of 350,000 active. AID 624291, 2012; further: nearly all actives have a fitted effect of over 60% in size
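Alpha7betagal+/- myoblasts (passage 13) were plated 16-24 hr, then exposed to compounds (1:260 dilution of DMSO stock) for 48 hours at 37C. After MPER lysis, β-galactosidase reporter activity was read as FDG fluorescence (ex 480/em 540) after 30 minutes.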
BRCA1 expr up: qHTS Assay to Identify Small Molecule Activators of BRCA1 Expression; MCF7-BRCA1-FFLuc reporter, luminescence, 48 h; response scale: scaled: vehicle 0%, 10 µM genistein 100%; Potency, µM (top dose mostly 46.1 µM), usual class: activators; 1.1% of 380,000 active; AID 624202, 2012; further: nearly all actives have a fitted effect of over 80% in size
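Using MCF7 cells harboring a BRCA1 firefly luciferase reporter, plated 2 h before compound pinning, the screen measured luminescence after 48 h incubation. Responses were normalized to DMSO and 10 microM genistein, then fitted for concentration-effect.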
N370S GC mod: qHTS Assay for Inhibitors and Activators of N370S glucocerebrosidase as a Potential Chaperone Treatment of Gaucher Disease; N370S GC spleen homogenate, 4MU-glucoside fluorescence; Potency, µM (highest dose often 59.4 µM), usual class: inhibitors; AID 2101, 2009; 0.092% of 330,000 active; Lysosomal acid glucosylceramidase (Homo sapiens), P04062
Hits are given with their value; – = inactive; ? = inconclusive; · = not tested or not shown. In the library only some 1.4% were active in any assay of this set; here they are far more common. Unless noted, the call rests on the fitted dose curve; in most records, active means well fitted curve in the direction sought with a large enough effect; inconclusive means small, poorly fitted or top-dose-only effect, or another doubt; inactive means no such curve, though single readings can be large; an effect the other way counts as inactive or inconclusive.

SMILES	BCR signal inh	IL2 activator	Nrf2 ARE act	a7 integrin act	BRCA1 expr up	N370S GC mod
Cc1ccc(-c2noc(-c3ccc(N4CCCCC4)c([N+](=O)[O-])c3)n2)cc1	·	·	–	·	–	·
Cc1csc2nc(COC(=O)c3ccc(NC(=O)c4ccccc4Br)cc3)cc(=O)n12	·	·	–	·	·	·
O=C(c1cccs1)N1CCc2ccccc21	–	–	?	–	7.94µM	–
O=C(Nc1ccc(Cl)c(Cl)c1)N(CCCN1CCOCC1)Cc1cccs1	?	–	–	–	–	13µM
Cc1ccc(COc2ccc3c(c2)OCO3)cc1	?	–	–	–	?	–
N#C/C(=C\c1ccc[nH]1)C(=O)Nc1ccccc1F	?	–	11.2µM	–	–	–
Cc1nn2c(-c3ccncc3)nnc2c2ccccc12	–	–	–	–	–	–
Cc1cccc(NC(=O)CSc2nc(-c3cccs3)cc(C(F)(F)F)c2C#N)c1C	·	·	–	·	·	·
Cc1nc(NCc2ccco2)c2c3c(sc2n1)CCC3	?	–	–	–	–	–
Cn1c(=O)n(C)c2cc(NS(=O)(=O)c3ccc(F)cc3)c(NCc3ccccc3)cc21	·	·	13µM	·	·	·
c1ccc(-c2noc(-c3cccc4ccccc34)n2)cc1	?	–	1.6µM	–	–	–
CCc1nnc(NC(=O)c2ccc(S(=O)(=O)N3CCCCCC3)cc2)s1	–	–	–	–	–	–
CO[C@H]1/C=C\O[C@@]2(C)Oc3c(C)c(O)c4c(O)c(c(C=NN5CCN(C6CCCC6)CC5)c(O)c4c3C2=O)NC(=O)C(C)=CC=C[C@H](C)[C@H](O)[C@@H](C)[C@@H](O)[C@@H](C)[C@H](OC(C)=O)[C@H]1C	·	·	·	·	–	·
COc1ccc(Cc2nc(-c3ccccc3)no2)cc1	?	–	–	–	11.2µM	–
Cc1ccc(NC(=O)c2cnccn2)cc1C	–	–	–	–	7.9µM	–
CCN=c1scc(C)n1/N=C/c1ccsc1	?	–	7.1µM	–	–	–
CCOc1cc(Br)c(/C=C2/C(=O)N(C)C(=S)N2CC(=O)OC)cc1OC	–	99.7	–	–	–	–
O=C(c1ccccc1)c1ccccn1	–	–	–	–	–	–
O=C(Nc1nc2ccccc2s1)c1ccc2sc([C@H]3C[C@H](O)[C@@H](CO)O3)nc2c1	·	–	–	·	?	·
Cn1c(C(=O)NCc2ccccc2Cl)cc2sc(Cl)cc21	·	·	–	·	·	·
CNc1ccc(Br)cc(C(=O)/C=C/c2ccc(OC)cc2OC)c1=O	–	–	?	–	–	–
Cc1cc(C(=O)Nc2ccc(N3CCCC3)c(Cl)c2)ccc1[N+](=O)[O-]	–	–	–	–	10µM	–
CCOC(=O)c1ccccc1N/C=C/C(=O)c1cccs1	?	–	6.31µM	–	–	–
N=c1c(S(=O)(=O)c2ccc(Cl)cc2)cc2c(=O)n3ccccc3nc2n1Cc1cccnc1	–	151	–	–	–	–
Cn1ncc(N=Cc2c(O)ccc3ccccc23)c1C(=O)Nc1cccc(Cl)c1	–	247	–	–	–	–
SMILES	BCR signal inh	IL2 activator	Nrf2 ARE act	a7 integrin act	BRCA1 expr up	N370S GC mod
CCCN1CNc2c(c(=O)[nH]c(=S)n2CCc2c(OC)cccc2OC)C1	·	·	·	·	–	·
Clc1ccc(-c2ccc(CNCC3CCCO3)o2)cc1 (centres undefined)	–	–	–	?	10µM	–
CC(=O)Nc1ccc(C=CC=Cc2cccc([N+](=O)[O-])c2)cc1	·	–	?	–	5.01µM	·
Cc1ccc(C(=O)Nc2cnc3ccccc3c2)cc1	?	–	–	–	–	–
Cc1ccc(CNC(=O)CCCCCn2c(=O)c3sccc3n(CC(=O)N(C)c3ccccc3)c2=O)cc1	·	·	–	·	·	·
CCNC(=O)CSc1nc(-c2ccc(F)cc2)cs1	–	–	–	5.01µM	?	–
COc1cc2c(NC3CCN(C)CC3)nc(N3CCCN(C)CC3)nc2cc1OCC1CCCCN1 (centres undefined)	·	·	·	·	–	·
COc1ccc(-n2c(C)cc(C(=O)NC3CCCCC3)c2C)cc1	–	–	17.8µM	–	?	–
COc1c2ccoc2nc2c(OC)cccc12	?	–	–	–	25µM	–
Cn1cnc2cc(NCc3ccccc3Cl)ccc21	?	–	–	–	7.9µM	–
Cc1ccccc1-c1nnc(-c2cccs2)o1	–	–	11µM	–	–	–
Cc1ccc(OCc2ccccc2C)c([N+](=O)[O-])n1	?	–	–	–	–	–
S=C(c1ccc(-c2ccc(Cl)cc2Cl)o1)N1CCCCC1	?	–	–	–	7.9µM	–
CCOC(=O)c1ccccc1NC(=O)c1cccs1	–	–	–	–	–	–
CC(=O)N(c1ccc2ccccc2c1)C1SC(=O)N(c2cccc(C)c2)C1=O (centres undefined)	·	·	·	·	–	·
OCCOCCN1CCN([C@@H](c2ccccc2)c2ccc(Cl)cc2)CC1	·	·	·	·	·	–
O=c1oc2ccccc2cc1-c1nnc(NCc2ccco2)s1	?	–	–	–	–	–
COc1nc(Nc2ccc([N+](=O)[O-])cc2)nc(NC2CCCCC2)n1	–	–	–	–	–	–
CCOc1ccc(NC(=O)/C(C#N)=C\c2ccc(-c3ccc(Cl)cc3)o2)cc1	·	·	–	·	·	·
O=C(C=Cc1cccs1)c1cccs1	·	–	22.4µM	–	–	·
CN1CCS/C1=C/C=C1/SC(=S)N(Cc2ccccc2)C1=O	?	–	–	–	12.6µM	–
COc1ccccc1NC(=O)N1CCC(c2nc3cc(C)c(C)cc3[nH]2)CC1	18µM	–	–	–	–	–
CCCSC1=N/C(=C\C=C\c2ccco2)C(=O)S1	–	–	10µM	–	–	–
O=c1cc(-c2ccccc2)oc2cc(O)cc(O)c12	·	–	?	–	?	–
COCc1cc(C)nc2sc(C(=O)Nc3cccc(OC)c3)c(N)c12	?	–	–	–	2.51µM	–
CC(Sc1ncnc2sc(-c3ccccc3)cc12)C(N)=O (centres undefined)	–	–	–	–	10µM	–
O=C(COC(=O)Cn1cnc2ccccc21)Nc1ccc2c(c1)C(=O)c1ccccc1C2=O	?	–	–	?	8.91µM	–
Cc1noc(C)c1-c1ccc2ncnc(NCc3ccc4c(c3)OCO4)c2c1	·	·	·	·	·	–

Source: PubChem (National Center for Advancing Translational Sciences (NCATS))
